WRN helicase inh: inhibitors of human WRN helicase; Q14191; WRN helicase unwinding, fluorescent forked duplex, kinetic; Potency, µM (titrated, usually from 114 µM), most hits filed as inhibitors; 360,000 compounds, 0.46% hits; AID 651768; further: nearly all actives have a fitted effect of over 55% in size
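Kinetic fluorescence helicase assay: unwinding of a quenched forked DNA duplex (100 nM final) with 2 mM ATP final raises red fluorescence (525/598 nm). Compounds sat 15 min at room temperature with 20 nM WRN beforehand.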
POLH inh: blocks human DNA polymerase eta activity; Potency, µM (titrated, usually from 114 µM), usual class: inhibitors; 390,000 compounds, 1.2% hits; recombinant Pol eta, fluorescent DNA replication assay
Target sequence (Q9Y253 whole entry, looked up): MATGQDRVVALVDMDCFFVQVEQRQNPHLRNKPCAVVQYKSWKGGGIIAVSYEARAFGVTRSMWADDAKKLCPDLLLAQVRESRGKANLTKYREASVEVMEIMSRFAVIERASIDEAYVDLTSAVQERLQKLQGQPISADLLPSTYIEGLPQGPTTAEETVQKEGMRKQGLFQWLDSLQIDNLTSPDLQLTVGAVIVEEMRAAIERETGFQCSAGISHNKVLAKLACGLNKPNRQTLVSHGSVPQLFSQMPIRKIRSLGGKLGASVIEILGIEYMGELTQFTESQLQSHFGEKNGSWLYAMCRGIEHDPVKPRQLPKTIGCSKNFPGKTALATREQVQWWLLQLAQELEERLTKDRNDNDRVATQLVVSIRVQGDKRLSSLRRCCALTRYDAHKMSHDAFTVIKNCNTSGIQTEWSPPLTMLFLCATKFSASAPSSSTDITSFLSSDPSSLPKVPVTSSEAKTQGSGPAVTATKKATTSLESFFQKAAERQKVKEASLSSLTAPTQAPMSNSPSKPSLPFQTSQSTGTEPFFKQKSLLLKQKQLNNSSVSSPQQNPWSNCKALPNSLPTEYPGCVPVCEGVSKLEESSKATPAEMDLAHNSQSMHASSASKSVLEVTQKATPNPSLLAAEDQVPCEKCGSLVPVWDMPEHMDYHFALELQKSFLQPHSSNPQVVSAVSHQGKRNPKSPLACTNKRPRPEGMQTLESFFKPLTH
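Fluorescent replication assay: 50 nM final substrate added after a 15 min room-temperature compound preincubation with 10 nM enzyme. Signal taken at 0 min and again at 10 min.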
POLI inh: inhibitors of human DNA polymerase iota. 390,000 compounds, 1% hits. Potency, µM (doses to about 115 µM), usual class: inhibitors. Pol iota fluorescent replication assay, 10 min
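Pol iota at 10 nM preincubated 15 min with compounds at room temperature; reaction started with fluorescent substrate, 50 nM final. Fluorescence read kinetically at 0 and 10 min; buffer-only wells as negative control.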
POLB inh: blocks human DNA polymerase beta activity; P06746; Pol beta primer extension/strand displacement, fluorescence kinetic; Potency, µM (doses to about 114 µM), hits mostly inhibitors; 340,000 compounds, 1.3% hits; AID 485314
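Curves were derived by four-parameter Hill fits of normalized qHTS data. The kinetic fluorescent primer-extension read was taken at 0 and 10 min after 50 nM substrate, following a 15 min room-temperature preincubation of 10 nM enzyme with compounds.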
FEN1 inh: blocks human flap endonuclease 1. AID 588795. 390,000 compounds, 0.35% hits. Potency, µM (series often up to 114 µM), hits mostly inhibitors. Recombinant FEN1 flap cleavage, fluorescence, 15 min. P39748; further: nearly all actives have a fitted effect of over 65% in size
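With each library titrated from low to high concentration, compounds met 10 nM FEN1 for 15 min at room temperature before 50 nM substrate was added; readings at 0 and 15 min fed four-parameter Hill curve fits.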
POLK inh: inhibitors of human DNA polymerase kappa; Q9UBT6; purified Pol kappa, fluorescent DNA synthesis assay, 10 min; Potency, µM (titrated, usually from 107 µM), actives largely listed as inhibitors; 400,000 compounds, 0.53% hits; AID 588579
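Fluorescent qHTS in 1536-well format: enzyme (10 nM) and compound sat 15 min at room temperature before 50 nM substrate (final) was added. Signal taken at 0 and 10 min; no-enzyme buffer wells were negative controls.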
Of the large screens only hits and unclear results are named; the others gave an inactive call. Only some compounds are listed: those with a hit (about 2.4% of all), similar ones and a draw of the others. The call rests on the fitted dose curve; in most records, active means well fitted curve in the direction sought with a large enough effect; inconclusive means small, poorly fitted or top-dose-only effect, or another doubt; inactive means no such curve, though single readings can be large; an effect the other way counts as inactive or inconclusive.

COc1ccc2cc3cc(C(=O)NC4CC4)sc3nc2c1	POLB inh 79µM
COc1ccc(N2CCN(C(=O)NC3CCCCC3)CC2)cc1	POLH inh inconclusive, POLI inh 89.1µM
COc1cccc(C2CC(c3ccc(NS(C)(=O)=O)cc3)=NN2C(=O)c2ccccc2)c1OC (stereo not drawn)	POLH inh inconclusive, POLI inh 89µM
CCCC/C=C/[C@H](c1ccccc1)[C@H](CO)Cc1ccccc1	FEN1 inh inconclusive (no result: WRN helicase inh, POLH inh, POLB inh)
COc1cccc(/C=N/Nc2snc(SC)c2C#N)c1O	WRN helicase inh 50µM, POLH inh inconclusive, POLI inh inconclusive, POLB inh inconclusive
CCn1c2ccccc2c2cc(/C=N/NC(=O)c3ccncc3)ccc21	POLH inh inconclusive, POLB inh 15.8µM, FEN1 inh inconclusive
Cc1ccc(S(=O)(=O)N2CCN(c3nc(-c4cnccn4)nc4ccccc34)CC2)cc1	none (no result: WRN helicase inh, POLH inh, POLB inh)
O=C(O)/C(=N/NC(=O)c1ccc(Cl)cc1)c1ccccc1	POLB inh 25µM
COc1ccccc1C(=O)Nc1nnc(SCc2cc(=O)c3cc(Cl)ccc3[nH]2)s1	POLB inh 3.98µM (no result: WRN helicase inh)
O=S(=O)(NCC(O)COCc1ccco1)c1cccs1 (stereo not drawn)	WRN helicase inh inconclusive, POLH inh 20µM, POLI inh 22.4µM, POLB inh 22.4µM, POLK inh 35.5µM
CCCC[n+]1ccn(-c2nc3ccccc3nc2[N-]S(=O)(=O)c2ccccc2)c1	POLI inh inconclusive
CC1=NN(c2ccc([N+](=O)[O-])cc2)C(=O)C1	WRN helicase inh inconclusive (no result: POLB inh)
COc1ccc(CNC(=O)CSc2ccsc2[N+](=O)[O-])cc1	POLH inh 50.1µM, POLI inh inconclusive, POLK inh inconclusive
O=C(Cc1ccc(Cl)cc1)Nc1ncc([N+](=O)[O-])s1	none
CCn1c(=O)c2c(O)cc(=O)oc2c2ccccc21	FEN1 inh inconclusive
C#CCOCCOCCOCCNc1nc(N2CCN(C(=O)CCCCCCCCCCNC(=O)[C@H](CCCCN)n3cc(CCCC(=O)O)nn3)CC2)nc(N2CCN(C(=O)CCCCCCCCCCNC(=O)[C@H](CCCN=C(N)N)n3cc(C[C@@H](C)CC)nn3)CC2)n1	WRN helicase inh inconclusive, POLH inh inconclusive, FEN1 inh inconclusive (no result: POLB inh)
Cc1ccccc1Cc1c(C)nc2nc(SCC(=O)NCc3ccco3)nn2c1C	none
Cc1c(C(=O)Nc2ccc(F)cc2F)oc2ccc3c(c12)C(=O)CC(C)(C)O3	none (no result: WRN helicase inh)
COc1cccc(-c2nccc(N(C)Cc3ccco3)n2)c1	none (no result: WRN helicase inh, POLH inh, POLI inh, POLB inh, FEN1 inh)
O=Cc1[nH]c2ccccc2c1N(C(=O)CCl)c1ccccc1	POLH inh 20µM, POLI inh inconclusive
COc1ccc(-n2c(SCC(=O)C(C)(C)C)nc3c(sc(=S)n3-c3ccccc3)c2=O)c(OC)c1	POLI inh 11µM
O=C(CS(=O)(=O)c1nc(-c2ccc(Cl)cc2)cn1-c1ccccc1)Nc1cccc(Cl)c1	POLI inh inconclusive (no result: WRN helicase inh)
O=C(Nc1cccc2cccnc12)OCc1ccccc1	none (no result: WRN helicase inh, POLH inh, POLB inh)
Cc1nnsc1S(=O)c1ccc(Cl)cc1 (stereo not drawn)	none
Nc1c(S(=O)(=O)O)cc(Nc2ccc(Nc3nc(Cl)nc(Nc4ccc(S(=O)(=O)O)cc4)n3)c(S(=O)(=O)O)c2)c2c1C(=O)c1ccccc1C2=O	POLH inh 0.631µM, POLI inh 1.58µM, POLB inh 1.12µM, FEN1 inh 2µM, POLK inh 2.67µM (no result: WRN helicase inh)
COc1ccc(-n2c(=O)c(-c3ccccc3)nc3cnc(N4CCOCC4)nc32)cc1	none (no result: WRN helicase inh, POLH inh, POLI inh, POLB inh, FEN1 inh)
O=[N+]([O-])c1ccc(Cl)c(-c2ccc(/C=N/n3cnnc3)o2)c1	WRN helicase inh inconclusive, POLH inh inconclusive, POLI inh inconclusive, POLB inh 25µM, POLK inh inconclusive
O=C(O)C1Cc2ccccc2CN1S(=O)(=O)c1ccc2ccccc2c1 (stereo not drawn)	POLH inh 5.62µM, POLI inh inconclusive
[N-]=C=C1C(=O)NC(=O)C([n+]2ccc(-c3ccncc3)cc2)C1c1ccccc1C(F)(F)F (stereo not drawn)	POLI inh 15.8µM
Clc1nc(NCc2ccco2)c2[nH]cnc2n1	none (no result: WRN helicase inh, POLH inh, POLB inh)
O=c1[nH]c2cc3c(cc2cc1CN(Cc1cccnc1)Cc1nnnn1Cc1ccco1)OCCO3	WRN helicase inh 56µM, POLH inh inconclusive, POLI inh 16µM, POLB inh 40µM, FEN1 inh inconclusive, POLK inh 89µM
Cc1cccc(N2CCN(C(=O)c3cc4c(=O)[nH]c5ccc(C)cc5c4s3)CC2C)c1 (stereo not drawn)	none (no result: WRN helicase inh)
COc1ccc(N=c2nc(-c3ccc(C)cc3)n(-c3ccccc3)s2)cc1	none (no result: WRN helicase inh, POLH inh, POLB inh)
COc1ccccc1NC(=O)c1oc2ccccc2c1NC(=O)Cc1cccs1	none (no result: WRN helicase inh)
Cc1ccc(CCNC(=O)CCCn2c(=O)c3ccccc3n(CC(=O)Nc3cc(Cl)ccc3C)c2=O)cc1	none (no result: WRN helicase inh)
Cc1ccc(/C=N/Nc2nncn2N)cc1	POLI inh 0.891µM
COc1cc2nc(N3CCCN(C)CC3)nc(Nc3ccncc3)c2cc1OC	POLI inh 20µM, FEN1 inh 14µM (no result: WRN helicase inh, POLH inh, POLB inh)
N/C(=N\OC(=O)c1ccc(F)cc1)c1nonc1N	none
COc1ccc(-c2nn[nH]n2)cc1OC	none
CN(C)c1ccc(/C=C/c2sc3ccccc3[n+]2CCCCI)cc1	POLI inh 79µM, FEN1 inh inconclusive, POLK inh 50µM (no result: WRN helicase inh, POLH inh, POLB inh)
C#CCOCCOCCOCCNc1nc(N2CCN(C(=O)CCCCCCCCCCNC(=O)[C@H](CCCCN)n3cc(CCCC(=O)O)nn3)CC2)nc(N2CCN(C(=O)CCCCCCCCCCNC(=O)[C@H](CCCCN)n3cc(CCCC(=O)O)nn3)CC2)n1	POLI inh inconclusive (no result: POLB inh)
N#Cc1c(SCC(=O)Nc2cccc(C(F)(F)F)c2)sc2c(O)cc(=O)[nH]c12	WRN helicase inh inconclusive, POLH inh 20µM, POLI inh inconclusive, FEN1 inh 25.1µM, POLK inh 25.1µM
NC(=O)CSc1nc2scc(-c3ccco3)c2c(=O)n1-c1ccccc1	WRN helicase inh inconclusive, POLH inh 79.4µM, POLI inh 11.2µM, POLB inh inconclusive, FEN1 inh inconclusive, POLK inh 44.7µM
O=C(N/N=C/c1ccc([N+](=O)[O-])cc1)c1cccs1	POLH inh inconclusive, POLI inh 71µM, POLB inh 32µM, POLK inh inconclusive
Cc1cc2sc3ccccc3c(=O)c2c(C)c1O	POLI inh inconclusive, POLB inh 50µM
CC1=NN(c2ccc(S(=O)(=O)O)cc2Cl)C(=O)C1	POLH inh inconclusive, POLI inh inconclusive
COc1ccc(-c2nc3cnc(N4CCN(C)CC4)nc3n(CCc3ccccc3)c2=O)cc1	none (no result: WRN helicase inh, POLH inh, POLI inh, POLB inh, FEN1 inh)

Screens as filed in PubChem.
